Source: PubChem BioAssay (EPA / NIEHS)
Active and inactive are the calls of the source. The calls were made as follows: active = hit-call score of the fitted dose curve at least 0.9, where 1 is the maximum; inactive = score below 0.9.

Assays:
[1] = read-out: Urokinase-type plasminogen activator receptor (uPAR), PLAUR (gene 5329); experiment: BSK_4H_uPAR: BioMAP Diversity Plus: 4H Assay for Urokinase-type plasminogen activator receptor (uPAR) Biomarker Activity (AID 2283030); settings: primary human endothelial cells (HUVEC); actives raise or lower the signal
In short: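 Endpoint derived via bidirectional curve fitting against DMSO baseline; readout was ELISA detection of uPAR on umbilical vein endothelial cells at 24 h post-treatment, with SRB-stained parallel cultures assessing cytotoxicity.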

[2] = read-out: Vascular endothelial growth factor receptor 2 (Homo sapiens) (UniProt P35968); experiment: BSK_4H_VEGFRII: BioMAP Diversity Plus: 4H Assay for Vascular endothelial growth factor receptor 2 (VEGFR2) Biomarker Activity (AID 2283031); settings: primary human endothelial cells (HUVEC); actives raise or lower the signal;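 as to AC50: cell-surface VEGFR2 protein level quantified by ELISA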
In short: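 In this multiplexed HUVEC system, biomarker ELISA was performed after 24 h chemical exposure. Parallel SRB staining (TCA fixation, 560 nm) tracked cytotoxicity; DMSO served as baseline.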

[3] = read-out: Human Leukocyte Antigen - DR isotype (HLADR), HLA-DRA (gene 3122); experiment: BSK_BE3C_HLADR: BioMAP Diversity Plus: BE3C Assay for Human Leukocyte Antigen - DR isotype (HLADR) Biomarker Activity (AID 2283032); settings: primary human bronchial epithelial cells; actives raise or lower the signal
In short: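 BioMAP BE3C format: human bronchial epithelium, 24 h compound treatment, ELISA detection of HLA-DR, with bidirectional analysis relative to DMSO.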

[4] = read-out: Vascular cell adhesion molecule 1 (VCAM1), VCAM1 (gene 7412); experiment: BSK_4H_VCAM1: BioMAP Diversity Plus: 4H Assay for Vascular cell adhesion molecule 1 (VCAM1) Biomarker Activity (AID 2283033); settings: primary human endothelial cells (HUVEC); actives raise or lower the signal
In short: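 In this human endothelial (HUVEC) system, biomarker ELISA was run 24 h after compound addition, and total protein in parallel wells was assessed by SRB at 560 nm; DMSO served as negative control.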

[5] = read-out: Interferon-gamma inducible Protein 10 (IP10), CXCL10 (gene 3627); experiment: BSK_BE3C_IP10: BioMAP Diversity Plus: BE3C Assay for Interferon-gamma inducible Protein 10 (IP10) Biomarker Activity (AID 2283034); settings: primary human bronchial epithelial cells; actives raise or lower the signal
In short: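 BE3C cells (human bronchial epithelial, primary); 24 h exposure; ELISA for IP-10; DMSO-referenced bidirectional fit.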

[6] = read-out: Monokine induced gamma interferon (MIG), CXCL9 (gene 4283); experiment: BSK_BE3C_MIG: BioMAP Diversity Plus: BE3C Assay for Monokine induced gamma interferon (MIG) Biomarker Activity (AID 2283035); settings: primary human bronchial epithelial cells; actives raise or lower the signal
In short: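 hu bronchial epithelial 1° cells, 24 h cpd; MIG by ELISA; bidirectional fit, DMSO = baseline.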

[7] = read-out: Transforming growth factor beta 1 (TGFb1), TGFB1 (gene 7040); experiment: BSK_BE3C_TGFb1: BioMAP Diversity Plus: BE3C Assay for Transforming growth factor beta 1 (TGFb1) Biomarker Activity (AID 2283036); settings: primary human bronchial epithelial cells; actives raise or lower the signal
In short: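 TGF-b1 measured via ELISA, 24 h after chemical dosing of human bronchial epithelial cells (BE3C). Overt cytotoxicity assessed in parallel by SRB (0.1%, TCA-fixed, 560 nm); analysis bidirectional relative to DMSO.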

[8] = read-out: Plasminogen activator inhibitor-1 (PAI1), SERPINE1 (gene 5054); experiment: BSK_BE3C_PAI1: BioMAP Diversity Plus: BE3C Assay for Plasminogen activator inhibitor-1 (PAI1) Biomarker Activity (AID 2283037); settings: primary human bronchial epithelial cells; actives raise or lower the signal
In short: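 In this multiplexed primary-cell system, bronchial epithelial cells receive test chemical and are sampled at 24 h. PAI-1 is read by ELISA, with DMSO serving as negative control for bidirectional fitting.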

[9] = read-out: urokinase plasminogen activator (uPA), PLAU (gene 5328); experiment: BSK_BE3C_uPA: BioMAP Diversity Plus: BE3C Assay for urokinase plasminogen activator (uPA) Biomarker Activity (AID 2283038); settings: primary human bronchial epithelial cells; actives raise or lower the signal
In short: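 Using confluent primary human lung bronchial epithelial cultures, we dosed chemicals, waited 24 h, then ran a uPA ELISA, fitting bidirectionally against DMSO.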

[10] = read-out: Interleukin-6 (IL6), IL6 (gene 3569); experiment: BSK_CASM3C_IL6: BioMAP Diversity Plus: CASM3C Assay for Interleukin-6 (IL6) Biomarker Activity for (AID 2283040); settings: primary human coronary artery smooth muscle cells; actives raise or lower the signal
[11] = read-out: Tissue plasminogen activator (tPA), PLAT (gene 5327); experiment: BSK_BE3C_tPA: BioMAP Diversity Plus: BE3C Assay for Tissue plasminogen activator (tPA) Biomarker Activity (AID 2283041); settings: primary human bronchial epithelial cells; actives raise or lower the signal;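 also: tPA level quantified by ELISA one day after compound addition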
In short: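 Using human lung primary bronchial epithelial cells, tPA was measured by ELISA 24 h after dosing; data fitted relative to DMSO.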

[12] = read-out: Interleukin-8 (IL8), CXCL8 (gene 3576); experiment: BSK_CASM3C_IL8: BioMAP Diversity Plus: CASM3C Assay for Interleukin-8 (IL8) Biomarker Activity (AID 2283042); settings: primary human coronary artery smooth muscle cells; actives raise or lower the signal;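 also: IL-8 protein level quantified by ELISA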
[13] = read-out: Human Leukocyte Antigen - DR isotype (HLADR), HLA-DRA (gene 3122); experiment: BSK_CASM3C_HLADR: BioMAP Diversity Plus: CASM3C Assay for Human Leukocyte Antigen - DR isotype (HLADR) Biomarker Activity (AID 2283043); settings: primary human coronary artery smooth muscle cells; actives raise or lower the signal;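 also: cell-surface HLA-DR protein level quantified by ELISA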
[14] = read-out: Macrophage colony-stimulating factor (MCSF), CSF1 (gene 1435); experiment: BSK_CASM3C_MCSF: BioMAP Diversity Plus: CASM3C Assay for Macrophage colony-stimulating factor (MCSF) Biomarker Activity (AID 2283044); settings: primary human coronary artery smooth muscle cells; actives raise or lower the signal;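 also: M-CSF protein amount quantified by ELISA after 24 h exposure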
[15] = read-out: Low-density lipoprotein receptor (LDLR), LDLR (gene 3949); experiment: BSK_CASM3C_LDLR: BioMAP Diversity Plus: CASM3C Assay for Low-density lipoprotein receptor (LDLR) Biomarker Activity (AID 2283045); settings: primary human coronary artery smooth muscle cells; actives raise or lower the signal;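 also: LDLR protein level on the cell surface quantified by ELISA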
[16] = read-out: Monocyte Chemoattractant Protein-1 (MCP1), CCL2 (gene 6347); experiment: BSK_CASM3C_MCP1: BioMAP Diversity Plus: CASM3C Assay for Monocyte Chemoattractant Protein-1 (MCP1) Biomarker Activity (AID 2283046); settings: primary human coronary artery smooth muscle cells; actives raise or lower the signal;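 also: MCP-1 level quantified by ELISA 24 h after dosing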
[17] = BSK_CASM3C_Proliferation: Cell Proliferation Assessment in the BioMAP Diversity Plus: CASM3C Assay (AID 2283047); settings: primary human coronary artery smooth muscle cells;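 also: sulforhodamine B total protein stain as relative cell number at 560 nm; sub-confluent cells exposed 48 h before staining; fitted both ways against DMSO so gain or loss of cell number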
[18] = read-out: Monokine induced gamma interferon (MIG), CXCL9 (gene 4283); experiment: BSK_CASM3C_MIG: BioMAP Diversity Plus: CASM3C Assay for Monokine induced gamma interferon (MIG) Biomarker Activity (AID 2283048); settings: primary human coronary artery smooth muscle cells; actives raise or lower the signal;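 also: MIG protein level measured by ELISA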
[19] = read-out: serum amyloid A (SAA), SAA1 (gene 6288); experiment: BSK_CASM3C_SAA: BioMAP Diversity Plus: CASM3C Assay for serum amyloid A (SAA) Biomarker Activity (AID 2283049); settings: primary human coronary artery smooth muscle cells; actives raise or lower the signal;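 also: SAA protein level quantified by ELISA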

Measured: AC50

CC(C1CC1)C(O)(Cn1cncn1)c1ccc(Cl)cc1 (stereo not drawn)
inactive: all assays above

C#CCC1=C(C)C(OC(=O)C2C(C=C(C)C)C2(C)C)CC1=O (stereo not drawn)
active: [5] 27.1 µM | [17] 26.8 µM
inactive: all other assays above

CN1COCN(Cc2cnc(Cl)s2)C1=N[N+](=O)[O-]
inactive: all assays above

CCc1cccc(CC)c1N(COC)C(=O)CCl
active: [3] 33.4 µM | [4] 15.3 µM | [5] 31.8 µM
inactive: all other assays above

Nc1nc(N)nc(NC2CC2)n1
inactive: all assays above

C[Si](Cn1cncn1)(c1ccc(F)cc1)c1ccc(F)cc1
inactive: all assays above

CCOP(=S)(OCC)Oc1cc(C)nc(C(C)C)n1
active: [17] 14.3 µM
inactive: all other assays above

N#CSCSC#N
active: [1] 5.82 µM | [4] 6.29 µM | [10] 14.4 µM | [12] 16.1 µM | [13] 21.4 µM | [14] 16.1 µM | [16] 20.5 µM | [17] 2.16 µM | [18] 14.1 µM | [19] 30.2 µM
inactive: [2] | [3] | [5] | [6] | [7] | [8] | [9] | [11] | [15]

CCOP(=O)(NC(C)C)Oc1ccc(SC)c(C)c1 (stereo not drawn)
inactive: all assays above

COP(=O)(OC)OC(Br)C(Cl)(Cl)Br (stereo not drawn)
active: [1] 27.9 µM | [2] 31.1 µM | [3] 27.7 µM | [4] 30.7 µM | [5] 30.3 µM | [6] 30.8 µM | [7] 33.1 µM | [8] 27.9 µM | [9] 32 µM | [10] 31.2 µM | [12] 32.2 µM | [14] 27.7 µM | [16] 28.6 µM | [17] 11.2 µM | [18] 29.8 µM | [19] 29.9 µM
inactive: [11] | [13] | [15]

COP(=O)(OC)C(O)C(Cl)(Cl)Cl (stereo not drawn)
active: [17] 20 µM
inactive: all other assays above

Cc1ccn2nc(S(=O)(=O)Nc3c(F)cccc3F)nc2n1
inactive: all assays above

CCCCSP(=O)(SCCCC)SCCCC
active: [3] 20 µM | [14] 29.4 µM | [17] 36.8 µM
not listed: [2]
inactive: all other assays above

COc1cc(OC)nc(Sc2cccc(Cl)c2C(=O)O)n1
inactive: all assays above

CNc1cnn(-c2cccc(C(F)(F)F)c2)c(=O)c1Cl
active: [3] 23.7 µM
inactive: all other assays above

CCCSP(=O)(OCC)SCCC
inactive: all assays above

FC(F)C(F)(F)OCC(Cn1cncn1)c1ccc(Cl)cc1Cl (stereo not drawn)
active: [1] 31.7 µM | [3] 29.8 µM | [4] 29.7 µM | [5] 26.4 µM
inactive: all other assays above

CCc1cccc(C)c1N(C(=O)CCl)C(C)COC (stereo not drawn)
inactive: all assays above

CCCCOC(=O)[C@@H](C)Oc1ccc(Oc2ccc(C#N)cc2F)cc1
inactive: all assays above

COP(=O)(NC(C)=O)SC (stereo not drawn)
inactive: all assays above

C[N+]1(C)CCCCC1
active: [7] 0.193 µM
inactive: all other assays above
